Screening results as filed in PubChem BioAssay.
Hits are enriched below; roughly 18% of the tested compounds scored in any of these assays.
DT40 TDP1 CPT: DT40-hTDP1 cell growth loss with CPT | chicken DT40 Tdp1-/-;hTDP1 cells + 20 nM CPT, ATP luminescence, 48 h | AID 686979 | 12% of 420,000 active | Potency, µM (series often up to 46.2 µM), actives largely listed as inhibitors; note: nearly all actives have a fitted effect of over 55% in size
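Chicken DT40 Tdp1-/- cells complemented with human TDP1, 400 cells/well, exposed to compounds plus 20 nM camptothecin for at least 48 h at 37 C; viability read as ATP content by CellTiter-Glo luminescence.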
CtBP-E1A inh: CtBP/E1A binding inhibition; 0.49% of 340,000 active; AlphaScreen GST-E1A/His-CtBP binding, 1536-well; active compounds read low; activity change, % (concentration not given with the values); in the data active = activity change below about -65%; inconclusive = mostly about -30% to -63%
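AlphaScreen with 125 nM GST-E1A and 125 nM His-CtBP (5X stocks) in Tris pH 8.0, 300 mM NaCl, BSA, Tween 20, TCEP. Compounds preincubated 2 h at 37 deg C, then glutathione donor/nickel acceptor beads added for 1 h at 37 deg C in dark.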
Six1-Eya2 inh: blocks human Six1 binding to Eya2. 0.56% of 360,000 active. Q15475+O00167. activity change, % (concentration not given with the values). AlphaScreen GST-Six1/His-Eya2 binding, biochemical; active compounds read low; in the data active = activity change below about -65%; inconclusive = mostly about -30% to -63%
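Homogeneous AlphaScreen proximity assay pairing GST-Six1 with His-tagged Eya2 (added as 5X mix: 250 nM and 500 nM) in 50 mM Tris pH 8.0, 300 mM NaCl, 1 mM TCEP. Glutathione donor and nickel acceptor beads; 1 h, 37 °C, dark.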
IL-1B inflam inh: blocks inflammasome-driven IL-1 beta release; THP-1 LPS/ATP IL-1B secretion, AlphaLISA, 16 h; active compounds read low; activity change, % at 57.5 µM; 4.7% of 360,000 active; in the data active = activity change below about -50%; inconclusive = mostly about -30% to -49%
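Secreted IL-1B measured by AlphaLISA bead assay after 16 h compound exposure of THP-1 cells; compounds (final up to 57.5 uM) added 1 h before LPS (250 ng/mL) and ATP (1.25 mM) stimulation; lower signal means less secretion.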
TDP1 cell noCPT: qHTS for Inhibitors of human tyrosyl-DNA phosphodiesterase 1 (TDP1): qHTS in cells in absence of CPT; DT40 Tdp1-/- hTDP1 cells, no CPT, ATP luminescence, 48 h; Potency, µM (doses to about 46.2 µM), usual class: inhibitors; 15% of 420,000 active; AID 686978, 2013; note: nearly all actives have a fitted effect of over 55% in size
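Chicken DT40 Tdp1-/- cells complemented with human TDP1, screened without camptothecin (DMSO vehicle only), 400 cells/well. Compounds pin-transferred, cells incubated at 37 °C for at least 48 hr. Growth read as ATP-dependent luminescence (CellTiter-Glo, 30 min at RT).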
TDP1 block: TDP1 (human) enzyme inhibition; Q9NUW8; recombinant TDP1, AlphaScreen DNA substrate cleavage; Potency, µM (highest dose often 130 µM), most hits filed as inhibitors; 0.28% of 350,000 active; AID 485290; note: nearly all actives have a fitted effect of over 40% in size
Target sequence (Q9NUW8 whole entry, looked up): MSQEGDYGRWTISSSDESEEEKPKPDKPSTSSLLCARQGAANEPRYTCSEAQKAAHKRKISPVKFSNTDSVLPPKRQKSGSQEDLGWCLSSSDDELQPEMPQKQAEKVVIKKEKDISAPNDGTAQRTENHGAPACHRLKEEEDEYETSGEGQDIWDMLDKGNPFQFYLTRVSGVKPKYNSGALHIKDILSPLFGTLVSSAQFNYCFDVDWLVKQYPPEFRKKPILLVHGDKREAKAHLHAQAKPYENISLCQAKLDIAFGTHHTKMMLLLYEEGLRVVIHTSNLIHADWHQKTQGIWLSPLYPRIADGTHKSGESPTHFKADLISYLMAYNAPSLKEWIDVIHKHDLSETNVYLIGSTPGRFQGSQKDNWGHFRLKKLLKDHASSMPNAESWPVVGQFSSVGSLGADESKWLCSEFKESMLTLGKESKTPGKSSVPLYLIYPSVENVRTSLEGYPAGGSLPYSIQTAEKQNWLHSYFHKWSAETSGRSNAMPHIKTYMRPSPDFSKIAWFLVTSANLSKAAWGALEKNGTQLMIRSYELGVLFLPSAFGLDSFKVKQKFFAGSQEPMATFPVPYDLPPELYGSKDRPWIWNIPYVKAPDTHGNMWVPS
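Recombinant E. coli-expressed Tdp1 (1 nM) preincubated with compound 15 min at RT, then 5'-biotin/3'-phosphotyrosine-FITC DNA substrate (15 nM) added for 5 min. AlphaScreen beads (10 ug/ml) added, 10 min RT; tyrosine-FITC cleavage read as signal loss.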
Hits are given with their value; n = inactive; u = inconclusive; x = not tested or not shown; ! = a repeat was not active; [ ] = another dose, or the depositor's remark. Unless noted, calls come from the whole dose curve; as a rule, active = well fitted curve in the direction sought with a large enough effect; inconclusive = small, poorly fitted or top-dose-only effect, or another doubt; inactive = no such curve, though single readings can be large; an effect the other way counts as inactive or inconclusive.

SMILES	DT40 TDP1 CPT	CtBP-E1A inh	Six1-Eya2 inh	IL-1B inflam inh	TDP1 cell noCPT	TDP1 block
CC(C)Cc1ccc(-c2cc3nc(NCC4CC4)ccn3n2)cc1	20.6µM	n	n	n	u	x
COc1cc2c(cc1OC)-c1nnc(-c3ccco3)n1C1(CCCC1)C2	u	n	n	n	18µM	n
CN(C)CCNC(=O)c1ccc(COc2ccc(Cl)cc2Cl)cc1	u	n	n	n	18.4µM	n
CCOc1ccc(NC(=O)c2oc3ccccc3c2NC(=O)Cc2cccc(C)c2)cc1	n	x	x	x	u	n
CCOc1ccc(N(Cc2cc3cc(C)ccc3[nH]c2=O)C(=O)COC)cc1	u	n	n	n	n	x
CC(=O)Nc1nc(C)cs1	n	n	n	n	n	n
Cc1nc2n(c(=O)c1CCN1CCC(c3noc4cc(F)ccc34)CC1)CCC[C@H]2O	0.094µM	x	x	x	0.53µM	x
COc1cc([N+](=O)[O-])ccc1NC(=O)Nc1nc2c(s1)CCCC2	n	n	n	n	n	n
CCOC(=O)c1c(CN2CCC(C)CC2)oc2ccc(OC)cc12	23µM	n	n	n	u	n
Cc1ccc(OCC(=O)Nc2ccccc2-c2ccccc2NC(=O)COc2ccc(C)cc2)cc1	u	n	n	n	21µM	n
Cc1cc2nc(SCCOC(=O)Nc3ccccc3)nc(C)c2cc1C	u	n	n	n	u	n
COc1ccc(N2CCN(S(=O)(=O)c3ccc(-n4cnnn4)c(C)c3)CC2)cc1	n	n	n	n	u	u
CC(C(=O)Nc1ccccc1)c1ccc(-c2ccccc2)c(F)c1 (stereo unspecified)	18.4µM	n	n	u	23.1µM	n
Oc1ccc(NC(=S)N=Nc2c(O)[nH]c3ccc(Br)cc23)cc1	n	u	u	-63.6	23.1µM	n
O=C(COc1ccccc1)N[C@@H]1c2ccccc2CC[C@H]1OCc1ccccc1	u	n	n	n	26µM	n
O=C(c1ccccc1)N1CCN(c2ccc(Cl)cc2)CC1	u	n	n	n	u	n
Cc1cc(=O)n2[nH]c(NCc3ccccc3F)nc2n1	n	n	n	n	n	n
COc1ccc(OC)c(NC(=O)CSC2=NN3CCCC(=O)N=C3S2)c1	u	n	n	n	u	n[0.0935 µM]
O=Cc1ccc2c(c1)CCN2Cc1ccccc1	n	n	n	n	n	x
Cn1c(=O)n(Cc2ccccc2)c(=O)c2c1nc1n2CCCN1C1CCCCC1	n	n	n	n	n	x
COc1ccc(NC(=O)CSc2ccc3nnc(-c4cccnc4)n3n2)c(OC)c1	n	-68.0	u	n	n	n
Cc1cccc(N2CCN(C(=O)C3CCN(S(=O)(=O)c4c(C)noc4/C=C/c4ccccc4F)CC3)CC2C)c1 (stereo unspecified)	10µM	x	x	x	6.5µM	n
CC(/C=C/c1ccco1)=N/NC(=O)c1ccccc1Cl	23µM	n	n	n	16µM	n
O=C(COC(=O)c1cccnc1Cl)NC(=O)c1ccc(OC(F)F)cc1	n	n	n	n	n	n
COC(=O)CCC(NC(=O)OCc1ccccc1)C(=O)NC(CC(C)C)C(=O)OC (stereo unspecified)	u	n	n	n	n	n
SMILES	DT40 TDP1 CPT	CtBP-E1A inh	Six1-Eya2 inh	IL-1B inflam inh	TDP1 cell noCPT	TDP1 block
COc1ccccc1Nc1nc(N)nc(CSc2nnc(C)s2)n1	n	n	n	n	n	n
COc1ccc(C)cc1S(=O)(=O)N1CCCC(N2CCN(c3ccccc3)CC2)C1 (stereo unspecified)	u	n	n	n	21µM	x
OC(Cc1cccc(C=NN2CCOCC2)n1)(C(F)(F)F)C(F)(F)F	n	n	n	n	u	x
COC(=O)c1ccc(Cn2c(O)c(N=NC(N)=S)c3ccccc32)o1	u	n	n	u	u	n
COc1ccccc1Cc1c(-c2cccc(Cl)c2)nc2ccc(Br)cn12	23.1µM	n	n	n	20.6µM	x
CC(=O)Nc1ccc(/C=C/C(=O)c2ccc(-n3nncc3-c3ccccc3)cc2)cc1	5.6µM	x	x	x	10µM	n
O=C(/C=C\c1cn(-c2ccccc2)nc1-c1ccccc1)Nc1nccs1	14.6µM	n	n	n	u	n
c1ccc(Cn2ncc3c(N4CCN(C(c5ccccc5)c5ccccc5)CC4)ncnc32)cc1	18µM	n	n	n	21µM	x
CCN(C(=O)CN1C(=O)COc2ccc(S(=O)(=O)N3CCOCC3)cc21)c1cccc(C)c1	u	x	x	x	18µM	n
COCCCNC1CS(=O)(=O)CC1O (stereo unspecified)	n	n	n	n	n	x
Cc1cccc(OC(C)C(=O)Nc2ccccc2C(=O)N2CCCCC2)c1 (stereo unspecified)	u	n	n	n	13µM	n
O=C(/C=C\c1ccccc1)c1ccccc1O	x	x	x	x	x	n[21 µM]
O=C1c2cccc3c(Cl)ccc(c23)C(=O)N1O	u	n	n	n	5.8µM	22.4µM
O=C(NCCCn1ccnc1)C(=O)Nc1ccccc1	16µM	n	n	n	u	n
Cc1cc(=O)[nH]c2n[nH]c(-c3ccccc3)c12	n	n	n	n	u	n
CCCCNC(=S)N/N=C/c1sccc1C	0.92µM	n	n	n	1.46µM	n
Brc1ccc(CSc2nnc(-c3ccccn3)n2Cc2ccco2)cc1	14.6µM	n	n	n	8.2µM	n
COc1ccc(S(=O)(=O)N(CC(=O)N2CCN(C)CC2)c2ccc(C)cc2)cc1Br	n	n	n	n	n	n
CC(=O)N1CSCC1C(=O)NNS(=O)(=O)c1cccc(C(F)(F)F)c1 (stereo unspecified)	n	n	n	n	n	n
COC(=O)c1nnn(CC(=O)NC(=O)Nc2cccc(Cl)c2C)c1C(=O)OC	n	x	n	n	n	n
CCN(CC)c1ccc(C(=O)NCc2ccc3c(c2)CCN3C(=O)c2cccc(C)c2)cc1	u	x	x	x	u	n
COC(=O)CSc1ccccc1C(=O)OC	n	n	n	n	n	n
Cc1[nH]c(C)c(S(=O)(=O)N(Cc2ccccc2)C(C)C)c1C(=O)N1CCCC1	n	n	n	n	n	n
Cc1cc(C(=O)Nc2ccc(N3CCCC3)c(Cl)c2)ccc1[N+](=O)[O-]	u	u	u	x	18µM	n
